HEK cytotox: HEK 293 cell cytotoxicity | HEK 293 viability, ATP luminescence (CellTiter-Glo), 48-72 h | Potency, µM (top dose mostly 115 µM), most hits filed as inhibitors | hit rate 6.6% among 94,000; note: nearly all actives have a fitted effect of over 60% in size
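Cytotoxicity was scored by loss of ATP-coupled luminescence (CellTiter-Glo) in HEK 293 cells. Compound treatment ran 48 or 72 hr at 37 degree Celsius, 5% CO2, 95% humidity.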
NPR1 antag: antagonists of human natriuretic peptide receptor Npr1; AID 1347048; HEK293 hNpr1 GloSensor cGMP, ANP-stimulated luminescence; Potency, µM (highest dose often 46.3 µM), usual class: inhibitors; P16066; hit rate 1.6% among 76,000; calls by dose curve; note: nearly all actives have a fitted effect of over 60% in size
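Compound pre-incubated 30 min at room temperature on GloSensor-loaded HEK293 cells stably carrying hNpr1 and the pGS-40F cGMP biosensor. Stimulation uses hNppA at 0.1 nM final; luminescence is taken at baseline and 20 min post-agonist.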
Luciferase inh: inhibitors of firefly (Photinus pyralis) luciferase | AID 1347043 | purified P. pyralis luciferase, luminescence, biochemical | P08659 | hit rate 2.5% among 76,000 | Potency, µM (titrated, usually from 115 µM), actives largely listed as inhibitors; note: nearly all actives have a fitted effect of over 65% in size
Target sequence (P08659 whole entry, looked up): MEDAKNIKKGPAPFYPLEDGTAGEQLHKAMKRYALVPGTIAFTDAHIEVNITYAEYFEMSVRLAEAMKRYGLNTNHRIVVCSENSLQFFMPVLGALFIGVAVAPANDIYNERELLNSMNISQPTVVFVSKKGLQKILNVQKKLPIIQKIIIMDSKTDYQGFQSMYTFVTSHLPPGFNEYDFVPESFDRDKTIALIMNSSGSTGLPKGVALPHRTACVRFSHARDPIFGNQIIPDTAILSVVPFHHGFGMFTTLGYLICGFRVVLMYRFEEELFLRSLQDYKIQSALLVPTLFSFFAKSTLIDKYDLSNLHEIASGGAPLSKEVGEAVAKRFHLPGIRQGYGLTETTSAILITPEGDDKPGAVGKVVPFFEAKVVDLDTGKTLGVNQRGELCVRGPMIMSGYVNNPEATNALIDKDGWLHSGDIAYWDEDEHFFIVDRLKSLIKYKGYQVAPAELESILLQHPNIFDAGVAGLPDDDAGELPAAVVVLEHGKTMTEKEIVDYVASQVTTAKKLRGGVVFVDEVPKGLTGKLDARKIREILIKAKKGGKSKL
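Cell-free enzyme assay, 10nM P. pyralis luciferase, luciferin and ATP each at 10uM. Inhibition profiled over a 6-point titration, read as luminescence.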
NIH3T3 tox: kills NIH 3T3 cells | NIH 3T3 viability, CellTiter-Glo ATP luminescence, 48-72 h | Potency, µM (series often up to 96.7 µM), most hits filed as inhibitors | hit rate 4.3% among 94,000; note: nearly all actives have a fitted effect of over 55% in size
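ATP-dependent luminescence (CellTiter-Glo) served as the viability signal for NIH 3T3 cells treated with compound for 48 or 72 hr at 37 °C.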
Numbers stand for hits. An excerpt weighted towards active compounds, which were near 11% of everything screened. Unless noted, calls come from the whole dose curve; as a rule, active = well fitted curve in the direction sought with a large enough effect; inconclusive = small, poorly fitted or top-dose-only effect, or another doubt; inactive = no such curve, though single readings can be large; an effect the other way counts as inactive or inconclusive.

What do the screens show for `CCOc1ccc(CN2CCOc3ccc(C(=O)NCc4ccccc4F)cc3C2)cc1`?
HEK cytotox: 39.8µM; NPR1 antag: inconclusive; Luciferase inh: inactive; NIH3T3 tox: inconclusive

Results for Cn1ncc2c(C(=O)NCCc3cccc(F)c3)cc(-c3ccccc3C(F)(F)F)nc21 ?
HEK cytotox: 40µM; NIH3T3 tox: inconclusive

What do the screens show for `Cc1ccc([S+](=O)([O-])N2CCc3nc(C(C)C)nc(-c4ccc(O)cc4)c3C2)cc1`?
HEK cytotox: inconclusive; NIH3T3 tox: inactive

How did COCc1ccc(C(=O)N2CCC(c3[nH]ncc3-c3ccccc3)CC2)o1 do in these assays?
HEK cytotox: inactive; NPR1 antag: inactive; Luciferase inh: inactive; NIH3T3 tox: inactive

How did CCOCC1(C)COc2ccc(C(=O)Nc3cccc(Cl)c3)cc2N1 (centres undefined) do in these assays?
HEK cytotox: 63µM; NPR1 antag: inconclusive; Luciferase inh: 20µM; NIH3T3 tox: 40µM

What do the screens show for `Cc1nn(CCC#N)c(C)c1[C@@H]1C=C[C@@H](NC(=O)Nc2ccccc2)C1`?
HEK cytotox: inactive; NPR1 antag: inactive; Luciferase inh: inconclusive; NIH3T3 tox: inconclusive

Results for O=C(NCc1ccc2c(c1)OCO2)c1nc(-c2ccc(Cl)cc2Cl)c2ccccn12 ?
HEK cytotox: 32µM; NPR1 antag: inactive; Luciferase inh: inactive; NIH3T3 tox: inconclusive

How did Cc1ccc2nc([C@H]3CCN(C(=O)c4ccccc4)C3)[nH]c2c1 do in these assays?
HEK cytotox: inconclusive; NPR1 antag: inactive; Luciferase inh: inactive; NIH3T3 tox: inactive

Results for Cc1ccccc1-c1nc(-c2c(C)noc2C)cc2cc(CN(C)C)oc12 ?
HEK cytotox: inconclusive; NPR1 antag: inactive; Luciferase inh: inactive; NIH3T3 tox: 28µM

Results for O=C(NC1CCCC1)N1CCCC(C(=O)N2CCCC2c2nc3ccncc3[nH]2)C1 (centres undefined) ?
HEK cytotox: inactive; NIH3T3 tox: inactive

How did Cc1ccc(C2Cn3cnc(C(=O)N4CCC(C(=O)NCc5ccccc5C)CC4)c3CO2)cc1 (centres undefined) do in these assays?
HEK cytotox: inactive; NPR1 antag: inactive; Luciferase inh: inconclusive; NIH3T3 tox: inactive

What do the screens show for `O=C(NC1CCCc2c1[nH]c1ccccc21)c1ccccc1` (centres undefined)?
HEK cytotox: inconclusive; NPR1 antag: inactive; Luciferase inh: inactive; NIH3T3 tox: inconclusive

What do the screens show for `COCCNC(=O)c1cc(-c2ccccc2F)nc2c1cnn2C`?
HEK cytotox: inactive; NIH3T3 tox: inconclusive

Results for O=C(C[C@@H]1CCNC[C@@H]1Cc1cc(-c2ccc(F)cc2)on1)NCc1ccc(F)cc1 ?
HEK cytotox: 79.4µM; NPR1 antag: inactive; Luciferase inh: inactive; NIH3T3 tox: 39.8µM

How did Cc1cccc(CNC(=O)c2noc(-c3ccc4c(c3)OCO4)n2)c1 do in these assays?
HEK cytotox: inconclusive; NPR1 antag: inactive; Luciferase inh: inconclusive; NIH3T3 tox: inconclusive

What do the screens show for `O=C(NCCN[S+](=O)([O-])c1cccc(C(F)(F)F)c1)c1ccc(-c2cncnc2)cc1`?
HEK cytotox: 89µM; NIH3T3 tox: inactive

Results for Fc1cccc(-c2cnc(Nc3cccnc3)c3c2CCO3)c1 ?
HEK cytotox: inconclusive; NPR1 antag: inactive; Luciferase inh: inactive; NIH3T3 tox: inconclusive

How did Cc1ccc(Nc2ccnc(N3CCC(C(=O)N4CCC(Cc5ccccc5)CC4)CC3)n2)cc1 do in these assays?
HEK cytotox: 35.5µM; NIH3T3 tox: inconclusive

How did Cc1cc(CNC(=O)c2ccc(S(N)(=O)=O)cc2)c2[nH]c(C)c(C)c2c1 do in these assays?
HEK cytotox: inactive; NPR1 antag: inactive; Luciferase inh: inactive; NIH3T3 tox: inactive

Results for Cc1ccccc1CNC(=O)CCC[C@H]1NC[C@@H]2C[C@H]1CN(Cc1ccccc1)C2 ?
HEK cytotox: inconclusive; NPR1 antag: inactive; Luciferase inh: inactive; NIH3T3 tox: inconclusive

What do the screens show for `Cc1c(CN(C)CC2(O)CCCN(Cc3ccc(C(C)C)cc3)C2=O)cnn1C` (centres undefined)?
HEK cytotox: inconclusive; NPR1 antag: inactive; Luciferase inh: inactive; NIH3T3 tox: inactive

What do the screens show for `COCCNC(=O)c1nc2sccn2c1-c1ccc(C)cc1`?
HEK cytotox: inconclusive; NIH3T3 tox: inactive

What do the screens show for `COc1ccc2[nH]c3c(c2c1)CCN(C)C31CCN(C(=O)c2cc(C)nn2C)CC1`?
HEK cytotox: inconclusive; NPR1 antag: inactive; Luciferase inh: inactive; NIH3T3 tox: inactive

How did CN(c1ccccc1)c1cc(=O)c2ccnc(N3CCOCC3)c2o1 do in these assays?
HEK cytotox: inconclusive; NPR1 antag: inactive; Luciferase inh: inactive; NIH3T3 tox: 28.2µM

What do the screens show for `c1ccc(Cn2cc(CN3CCN(c4ccncc4)CC3)c(-c3cc4ccccc4o3)n2)cc1`?
HEK cytotox: 40µM; NPR1 antag: inactive; Luciferase inh: inactive; NIH3T3 tox: 28µM

How did CCn1ccc2oc(C)c(C(=O)N3CCN(c4cccc(C)c4C)CC3)c2c1=O do in these assays?
HEK cytotox: 50.1µM; NPR1 antag: inactive; Luciferase inh: inactive; NIH3T3 tox: inconclusive

How did COc1ccccc1-c1cccc(CN2CCCC(C(=O)N3CCCC(C)C3)C2)c1 (centres undefined) do in these assays?
HEK cytotox: 40µM; NIH3T3 tox: inconclusive

Results for O=C(NCc1ccccc1)[C@@H]1Cc2nc[nH]c2CN1Cc1ccc(Cl)cc1 ?
HEK cytotox: inconclusive; NPR1 antag: inactive; Luciferase inh: inactive; NIH3T3 tox: inconclusive

How did COc1ccc(-c2cc(CC3(NCc4ccccc4O)COC3)no2)cc1 do in these assays?
HEK cytotox: 100µM; NPR1 antag: inactive; Luciferase inh: inactive; NIH3T3 tox: inconclusive

Results for Cn1nccc1CN1CCC2(COc3ccccc3C(=O)N2)C1 (centres undefined) ?
HEK cytotox: 89µM; NPR1 antag: inactive; Luciferase inh: inactive; NIH3T3 tox: inconclusive

What do the screens show for `CC(C)CCO[C@H]1COCCN(Cc2ccccn2)C1`?
HEK cytotox: inactive; NPR1 antag: inactive; Luciferase inh: inactive; NIH3T3 tox: inactive

How did CCOC(=O)C1c2c(OC)ccc3c2C(=CC(C)(C)CO3)CN1Cc1ccccc1 (centres undefined) do in these assays?
HEK cytotox: 45µM; NIH3T3 tox: inconclusive

What do the screens show for `Cc1ccc(C2Cn3nnc(-c4noc(-c5cccs5)n4)c3CO2)cc1` (centres undefined)?
HEK cytotox: inactive; NPR1 antag: inactive; Luciferase inh: inactive; NIH3T3 tox: inactive

How did COC1CCCN(c2ncccc2-c2cc(-c3ccccc3)nc3c(C)noc23)C1 (centres undefined) do in these assays?
HEK cytotox: 79µM; NPR1 antag: inactive; Luciferase inh: inactive; NIH3T3 tox: inconclusive

What do the screens show for `COc1ccc(-c2ccccc2C(=O)N2CCC(NC(=O)Cc3cccc(Cl)c3)CC2)nn1`?
HEK cytotox: inactive; NIH3T3 tox: inactive

How did Cn1c2c(c3ccccc31)CN(C(=O)Nc1ccc(Cl)cc1Cl)CC2 do in these assays?
HEK cytotox: inconclusive; NPR1 antag: inactive; Luciferase inh: 25.1µM; NIH3T3 tox: inconclusive
